The values below come from PubChem BioAssay AID743386 (Vanderbilt Specialized Chemistry Center, 2014).

This assay has as its target Metabotropic glutamate receptor 7 (Rattus norvegicus) (UniProt P35400). The experiment in a line: glutamate curve shift by mGlu7 potentiators, cell-based, rat, GIRK per title (AID 743386). The conditions noted are these: rat mGlu7/Ga15, glutamate CRC shift, calcium; glutamate EC50 left shift; at 10 µM; stronger effect = higher value.

Structures are written as SMILES.

Chain of Metabotropic glutamate receptor 7 (Rattus norvegicus) (P35400 whole entry, looked up): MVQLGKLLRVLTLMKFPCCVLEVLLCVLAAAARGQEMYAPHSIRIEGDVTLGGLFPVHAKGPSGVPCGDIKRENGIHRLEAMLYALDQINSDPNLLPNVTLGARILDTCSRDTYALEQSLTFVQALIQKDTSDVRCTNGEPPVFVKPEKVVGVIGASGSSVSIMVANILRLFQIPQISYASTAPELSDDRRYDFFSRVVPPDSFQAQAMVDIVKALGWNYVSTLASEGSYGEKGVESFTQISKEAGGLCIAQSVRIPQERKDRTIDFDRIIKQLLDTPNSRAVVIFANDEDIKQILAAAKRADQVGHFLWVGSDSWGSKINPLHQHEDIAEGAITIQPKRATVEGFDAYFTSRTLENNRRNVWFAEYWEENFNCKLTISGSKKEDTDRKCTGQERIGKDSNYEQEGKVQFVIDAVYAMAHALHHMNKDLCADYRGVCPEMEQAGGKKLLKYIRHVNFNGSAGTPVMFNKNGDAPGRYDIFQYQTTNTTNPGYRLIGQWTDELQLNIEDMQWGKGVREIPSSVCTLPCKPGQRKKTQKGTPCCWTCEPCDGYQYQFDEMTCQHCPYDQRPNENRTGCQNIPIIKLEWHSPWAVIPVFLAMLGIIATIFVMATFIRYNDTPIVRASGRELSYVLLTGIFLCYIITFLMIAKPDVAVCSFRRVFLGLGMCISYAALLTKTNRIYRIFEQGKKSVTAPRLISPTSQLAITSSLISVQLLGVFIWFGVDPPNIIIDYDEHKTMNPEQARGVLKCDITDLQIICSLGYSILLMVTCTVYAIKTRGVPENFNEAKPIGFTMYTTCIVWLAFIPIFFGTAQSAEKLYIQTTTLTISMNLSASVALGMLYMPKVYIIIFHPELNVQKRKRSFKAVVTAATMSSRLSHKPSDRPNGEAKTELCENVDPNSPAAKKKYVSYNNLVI

Turning to `COC(=O)c1ccc(-n2c(C)cc(C(=O)CSc3ccc(NC(C)=O)cc3)c2C)cc1`, the fold shift was 4.91.
